Results filed as inconclusive are left out. Active and inactive are the calls of the source. Rule for the calls, unless noted: active = hit-call score of the fitted dose curve at least 0.9, where 1 is the maximum; inactive = score below 0.9.
Tests used:
[1] = ATG_GATA_CIS: Attagene CIS-FACTORIAL HepG2 Assay for human GATA Binding Protein (AID 2282944); settings: HepG2 GATA cis-element reporter, Attagene multiplex mRNA; actives raise or lower the signal
How it was run: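 Read-out: fluorescent reporter mRNA fragments resolved by capillary electrophoresis after RT-PCR. Human liver HepG2 cells carried transiently transfected cis-regulated reporter constructs; chemicals incubated 24 h; gain or loss of signal fitted relative to DMSO.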

[2] = target: Hypoxia-inducible factor 1-alpha (Homo sapiens) (UniProt Q16665); assay: ATG_HIF1a_CIS: Attagene CIS-FACTORIAL HepG2 Assay for human Hypoxia Inducible Factor 1 (HIF1A) (AID 2282951); settings: HepG2 Attagene cis-factorial HIF1a reporter transcription; actives raise or lower the signal
Chain of Hypoxia-inducible factor 1-alpha (Homo sapiens) (Q16665 whole entry, looked up): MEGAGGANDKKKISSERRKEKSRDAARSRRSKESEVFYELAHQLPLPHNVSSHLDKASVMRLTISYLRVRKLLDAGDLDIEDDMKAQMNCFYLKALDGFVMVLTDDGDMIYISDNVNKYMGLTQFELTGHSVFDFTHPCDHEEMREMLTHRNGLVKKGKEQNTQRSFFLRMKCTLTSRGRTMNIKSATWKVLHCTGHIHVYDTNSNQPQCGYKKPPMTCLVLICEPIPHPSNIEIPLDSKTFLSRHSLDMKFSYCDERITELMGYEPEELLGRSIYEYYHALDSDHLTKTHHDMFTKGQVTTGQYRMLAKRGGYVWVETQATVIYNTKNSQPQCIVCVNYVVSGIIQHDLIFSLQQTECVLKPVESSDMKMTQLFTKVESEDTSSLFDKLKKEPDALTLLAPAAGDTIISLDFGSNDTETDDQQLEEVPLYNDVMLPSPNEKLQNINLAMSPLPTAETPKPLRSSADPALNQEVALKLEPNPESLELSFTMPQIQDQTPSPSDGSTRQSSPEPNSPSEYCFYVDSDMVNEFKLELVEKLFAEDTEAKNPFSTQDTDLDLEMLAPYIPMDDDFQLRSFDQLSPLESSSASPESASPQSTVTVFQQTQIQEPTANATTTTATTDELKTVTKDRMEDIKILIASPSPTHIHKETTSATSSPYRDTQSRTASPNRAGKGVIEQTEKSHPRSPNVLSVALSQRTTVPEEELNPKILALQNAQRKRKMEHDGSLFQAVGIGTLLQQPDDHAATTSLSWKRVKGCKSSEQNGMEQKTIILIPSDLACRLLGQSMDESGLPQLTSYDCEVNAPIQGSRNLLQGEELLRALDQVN
How it was run: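 HepG2 cells transiently transfected with multiple cis-regulated reporter transcription units measure endogenous transcription factor activity. After 24 h exposure, reporter mRNA is quantified by RT-PCR with 6-FAM labelling, HpaI digestion and capillary electrophoresis. Bidirectional fitting against DMSO.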

[3] = target: Hepatocyte nuclear factor 6 (Homo sapiens) (UniProt Q9UBC0); assay: ATG_HNF6_CIS: Attagene CIS-FACTORIAL HepG2 Assay for human Hepatocyte Nuclear Factor 6 (HNF6) (AID 2282952); settings: HepG2 Attagene cis-factorial HNF6 reporter transcription; actives raise or lower the signal
Chain of Hepatocyte nuclear factor 6 (Homo sapiens) (Q9UBC0 whole entry, looked up, the tested form may be a part): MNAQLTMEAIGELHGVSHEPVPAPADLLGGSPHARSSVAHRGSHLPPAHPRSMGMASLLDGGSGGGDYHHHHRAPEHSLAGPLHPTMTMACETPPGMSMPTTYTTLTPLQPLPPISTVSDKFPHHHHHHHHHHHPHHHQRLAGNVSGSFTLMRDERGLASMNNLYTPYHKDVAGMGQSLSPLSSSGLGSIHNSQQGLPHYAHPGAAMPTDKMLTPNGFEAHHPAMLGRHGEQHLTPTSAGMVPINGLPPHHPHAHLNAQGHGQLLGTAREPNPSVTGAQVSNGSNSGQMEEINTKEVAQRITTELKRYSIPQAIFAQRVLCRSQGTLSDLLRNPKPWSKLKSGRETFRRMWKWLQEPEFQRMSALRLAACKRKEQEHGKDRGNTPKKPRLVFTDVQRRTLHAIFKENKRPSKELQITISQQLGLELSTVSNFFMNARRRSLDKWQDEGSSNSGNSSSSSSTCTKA
How it was run: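 Twenty-four-hour chemical treatment of reporter-transfected HepG2 cells precedes RNA isolation, DNase-treated reverse transcription and PCR of reporter sequences. Labelled fragments are sized by capillary electrophoresis and fitted bidirectionally versus DMSO.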

[4] = target: Heat shock factor protein 1 (Homo sapiens) (UniProt Q00613); assay: ATG_HSE_CIS: Attagene CIS-FACTORIAL HepG2 Assay for human Heat Shock Transcription Factor 1 (HSE) (AID 2282953); settings: HepG2 HSE cis-reporter, Attagene RNA transcription; actives raise or lower the signal
Chain of Heat shock factor protein 1 (Homo sapiens) (Q00613 whole entry, looked up, the tested form may be a part): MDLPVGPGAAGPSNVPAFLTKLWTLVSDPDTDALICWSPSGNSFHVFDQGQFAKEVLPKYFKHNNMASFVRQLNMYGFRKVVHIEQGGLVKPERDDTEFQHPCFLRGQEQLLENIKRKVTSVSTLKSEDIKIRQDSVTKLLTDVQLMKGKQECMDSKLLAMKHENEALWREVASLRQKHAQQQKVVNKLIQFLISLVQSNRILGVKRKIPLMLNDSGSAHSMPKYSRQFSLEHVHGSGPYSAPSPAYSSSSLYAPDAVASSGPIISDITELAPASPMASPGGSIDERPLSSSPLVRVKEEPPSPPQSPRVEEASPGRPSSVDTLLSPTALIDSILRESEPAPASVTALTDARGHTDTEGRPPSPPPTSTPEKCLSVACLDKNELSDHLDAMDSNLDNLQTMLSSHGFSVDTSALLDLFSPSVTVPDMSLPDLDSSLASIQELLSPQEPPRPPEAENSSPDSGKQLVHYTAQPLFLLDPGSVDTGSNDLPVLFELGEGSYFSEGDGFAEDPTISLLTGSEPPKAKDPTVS
How it was run: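 Read-out: fluorescence of reporter-specific RT-PCR fragments separated by capillary electrophoresis. HepG2 carrying transfected cis-element reporter units; 24 h dosing; activity fitted in both directions relative to DMSO baseline.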

[5] = ATG_PXRE_CIS: Attagene CIS-FACTORIAL HepG2 Assay for human Pregnane X Receptor Element (PXRE) (AID 2282957); settings: HepG2 Attagene CIS-FACTORIAL PXRE reporter, mRNA; actives raise or lower the signal
How it was run: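 Bidirectional activity, baselined to DMSO, derived from reporter mRNA fluorescence (RT-PCR plus capillary electrophoresis) in HepG2 cells bearing cis-promoter reporter units, 24 h exposure.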

[6] = ATG_Sox_CIS: Attagene CIS-FACTORIAL HepG2 Assay for human SRY-box transcription factor (SOX) (AID 2282960); settings: HepG2 Attagene cis-factorial SOX reporter, mRNA; actives raise or lower the signal
How it was run: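 HepG2 cells transiently transfected with multiple cis-regulated reporter units, then dosed for 24 h. Reporter mRNA quantified by RT-PCR, fluorescent labelling, HpaI digestion and capillary electrophoresis; bidirectional fit versus DMSO.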

[7] = target: Signal transducer and activator of transcription 3 (Homo sapiens) (UniProt P40763); assay: ATG_STAT3_CIS: Attagene CIS-FACTORIAL HepG2 Assay for human Signal Transducer and Activator of Transcription 3 (STAT3) (AID 2282963); settings: HepG2, Attagene cis-factorial STAT3 reporter transcription; actives raise or lower the signal
Chain of Signal transducer and activator of transcription 3 (Homo sapiens) (P40763 whole entry, looked up, the tested form may be a part): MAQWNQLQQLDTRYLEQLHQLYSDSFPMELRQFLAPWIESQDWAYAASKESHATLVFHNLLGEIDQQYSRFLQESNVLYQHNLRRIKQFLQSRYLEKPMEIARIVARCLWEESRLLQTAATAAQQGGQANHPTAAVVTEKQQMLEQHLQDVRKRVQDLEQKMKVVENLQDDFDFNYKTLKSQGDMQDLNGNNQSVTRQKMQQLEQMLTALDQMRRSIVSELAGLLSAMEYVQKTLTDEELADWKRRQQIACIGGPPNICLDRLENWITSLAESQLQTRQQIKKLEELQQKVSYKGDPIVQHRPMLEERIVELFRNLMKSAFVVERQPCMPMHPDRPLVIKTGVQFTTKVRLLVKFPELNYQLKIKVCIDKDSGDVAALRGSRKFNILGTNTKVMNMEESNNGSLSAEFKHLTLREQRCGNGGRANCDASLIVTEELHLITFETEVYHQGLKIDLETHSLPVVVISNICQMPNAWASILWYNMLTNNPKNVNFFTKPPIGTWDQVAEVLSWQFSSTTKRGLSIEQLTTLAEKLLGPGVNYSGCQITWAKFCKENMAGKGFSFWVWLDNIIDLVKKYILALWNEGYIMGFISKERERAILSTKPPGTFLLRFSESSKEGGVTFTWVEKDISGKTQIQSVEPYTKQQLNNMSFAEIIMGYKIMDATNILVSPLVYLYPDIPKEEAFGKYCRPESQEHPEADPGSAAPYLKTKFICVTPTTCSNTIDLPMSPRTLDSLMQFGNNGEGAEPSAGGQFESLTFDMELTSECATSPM
How it was run: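 Readout: fluorescent reporter mRNA fragments resolved by capillary electrophoresis. Setup: HepG2 transfected with MRTUs reporting endogenous transcription-factor activity, dosed 24 h. Gain or loss of signal fitted bidirectionally against DMSO control.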

[8] = ATG_TAL_CIS: Attagene CIS-FACTORIAL HepG2 Assay for human TAL Basal Promoter (AID 2282966); settings: HepG2 Attagene cis-factorial TAL promoter reporter; actives raise or lower the signal;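 note: background control endpoint measuring basal TAL promoter reporter mRNA not a specific factor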
How it was run: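 Human hepatoma HepG2 cells, transfected with promoter-regulated reporter units, were treated 24 h. Reporter transcript levels, measured through RT-PCR and capillary electrophoresis, were fitted for gain or loss relative to DMSO.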

[9] = ATG_VDRE_CIS: Attagene CIS-FACTORIAL HepG2 Assay for human Vitamin D Receptor Element (VDRE) (AID 2282968); settings: HepG2 VDRE cis-reporter transcription, actives raise or lower the signal
How it was run: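 Transient MRTU transfection of HepG2, 24 h compound exposure. Readout: reporter transcripts via RT-PCR and capillary electrophoresis, fluorescence. Bidirectional fit vs DMSO.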

[10] = target: X-box-binding protein 1 (Homo sapiens) (UniProt P17861); assay: ATG_Xbp1_CIS: Attagene CIS-FACTORIAL HepG2 Assay for human X-box Binding Protein 1 (XBP1) (AID 2282972); settings: HepG2 XBP1 cis-element reporter, Attagene multiplex; actives raise or lower the signal
Chain of X-box-binding protein 1 (Homo sapiens) (P17861 whole entry, looked up, the tested form may be a part): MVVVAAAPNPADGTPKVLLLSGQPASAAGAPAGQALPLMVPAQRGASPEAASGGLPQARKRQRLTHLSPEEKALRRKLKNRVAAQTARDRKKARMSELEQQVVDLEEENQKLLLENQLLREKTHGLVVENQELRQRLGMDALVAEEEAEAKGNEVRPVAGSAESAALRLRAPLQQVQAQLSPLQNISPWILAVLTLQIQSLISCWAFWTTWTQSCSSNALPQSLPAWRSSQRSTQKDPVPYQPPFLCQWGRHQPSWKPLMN
How it was run: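 Read-out: fluorescent reporter mRNA fragments resolved by capillary electrophoresis after RT-PCR. Human HepG2 liver cells carried transfected cis-promoter reporter units and were exposed to chemicals for 24 hours. Gain or loss of signal fitted relative to DMSO baseline.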

[11] = ATG_M_06_TRANS: Attagene TRANS-FACTORIAL HepG2 Assay for M06 Transcription Factor (Internal Marker) (AID 2282983; active = hit-call score of the fitted dose curve at least 0.9, where 1 is the maximum); settings: HepG2 Attagene TRANS M06 internal marker reporter
How it was run: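 Multi-reporter-transfected HepG2, 24 h treatment; reporter transcripts quantified via RT-PCR, primer-extension labelling and CE. DMSO-normalized gain-of-signal fit.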

[12] = ATG_NFI_CIS: Attagene CIS-FACTORIAL HepG2 Assay for human Nuclear Factor I (NFI) (AID 2282989); settings: HepG2 cis-regulatory reporter, NFI response element transcription; actives raise or lower the signal
How it was run: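 Read-out: reporter mRNA via RT-PCR plus capillary electrophoresis with fluorescence detection. Transiently transfected HepG2 (endogenous TF activity on cis promoters), 24 h compound exposure; gain or loss of signal fitted against DMSO.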

[13] = target: Myc proto-oncogene protein (Homo sapiens) (UniProt P01106); assay: ATG_Myc_CIS: Attagene CIS-FACTORIAL HepG2 Assay for human Myelocytomatosis (Myc) Proto-Oncogene Transcription Factor (AID 2282990); settings: HepG2, Attagene cis-reporter transcription factor activity; actives raise or lower the signal
How it was run: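 Read-out: fluorescent reporter mRNA fragments resolved by capillary electrophoresis after RT-PCR. Human HepG2 liver cells carried transfected cis-element reporter units and were dosed for 24 h. Gain or loss of signal fitted relative to DMSO baseline.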

[14] = ATG_NRF2_ARE_CIS: Attagene CIS-FACTORIAL HepG2 Assay for human Nuclear Factor Erythroid 2 Related Factor 2 (NFR2) response to Antioxidant Response Elements (ARE) (AID 2282992); settings: HepG2 Attagene ARE/NRF2 reporter, transcription factor activity; actives raise or lower the signal
How it was run: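 Readout: reporter mRNA quantified by RT-PCR plus FAM-labelled primer extension, HpaI digestion and capillary electrophoresis, 24 h after dosing transfected HepG2 cells. Gain or loss of signal is fitted bidirectionally against DMSO baseline.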

[15] = target: Cellular tumor antigen p53 (Homo sapiens) (UniProt P04637); assay: ATG_p53_CIS: Attagene CIS-FACTORIAL HepG2 Assay for human p53 Transcription Factor (AID 2282994); settings: HepG2 p53 cis-element reporter, Attagene mRNA; actives raise or lower the signal
How it was run: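 Read-out: reporter mRNA by RT-PCR plus capillary electrophoresis with fluorescence detection. Human HepG2 liver cells carried transfected multi-reporter cis-element constructs, dosed 24 h. Gain or loss of signal fitted bidirectionally against DMSO control.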

[16] = target: Cellular tumor antigen p53 (Homo sapiens) (UniProt P04637); assay: TOX21_p53_BLA_p2_ratio: Tox21 HCT-116 p53 Agonism Beta-lactamase Assay, Ratio, Phase 2 (AID 2283592; active = hit-call score of the fitted dose curve at least 0.9, where 1 is the maximum)
How it was run: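 DMSO-normalized, positive-direction endpoint derived from the 460 nm/530 nm FRET ratio in HCT116 p53 beta-lactamase reporter cells exposed 16 h at 37C and loaded with CCF4-AM for 2 h.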

[17] = target: Transcription factor E2F1 (Homo sapiens) (UniProt Q01094); assay: ATG_E2F_CIS: Attagene CIS-FACTORIAL HepG2 Assay for human E2F Transcription Factor 1 (AID 2282935); settings: HepG2 Attagene cis-reporter, E2F reporter RNA transcripts; actives raise or lower the signal
Chain of Transcription factor E2F1 (Homo sapiens) (Q01094 whole entry, looked up): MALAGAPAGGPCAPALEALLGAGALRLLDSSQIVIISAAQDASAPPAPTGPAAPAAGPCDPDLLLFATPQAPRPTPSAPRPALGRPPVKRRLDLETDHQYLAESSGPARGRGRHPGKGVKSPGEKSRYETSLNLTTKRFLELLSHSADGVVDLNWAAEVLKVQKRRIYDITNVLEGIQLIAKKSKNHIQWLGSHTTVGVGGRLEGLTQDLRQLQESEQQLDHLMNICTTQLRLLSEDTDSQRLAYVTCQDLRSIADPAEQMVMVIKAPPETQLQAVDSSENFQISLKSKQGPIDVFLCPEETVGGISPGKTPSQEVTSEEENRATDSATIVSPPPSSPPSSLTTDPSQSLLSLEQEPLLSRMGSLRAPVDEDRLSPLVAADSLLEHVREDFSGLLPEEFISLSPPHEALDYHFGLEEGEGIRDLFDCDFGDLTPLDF
How it was run: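 Transient MRTU transfection of HepG2; 24 h compound exposure; RNA → oligo(dT) RT → PCR → FAM label → HpaI cut → CE fluorescence. Gain/loss of signal fit against DMSO.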

[18] = target: Transcription factor Sp1 (Homo sapiens) (UniProt P08047); assay: ATG_Sp1_CIS: Attagene CIS-FACTORIAL HepG2 Assay for human Specificity Protein 1 (Sp1) (AID 2282961); settings: HepG2 Sp1 cis-reporter transcription, actives raise or lower the signal
Chain of Transcription factor Sp1 (Homo sapiens) (P08047 whole entry, looked up): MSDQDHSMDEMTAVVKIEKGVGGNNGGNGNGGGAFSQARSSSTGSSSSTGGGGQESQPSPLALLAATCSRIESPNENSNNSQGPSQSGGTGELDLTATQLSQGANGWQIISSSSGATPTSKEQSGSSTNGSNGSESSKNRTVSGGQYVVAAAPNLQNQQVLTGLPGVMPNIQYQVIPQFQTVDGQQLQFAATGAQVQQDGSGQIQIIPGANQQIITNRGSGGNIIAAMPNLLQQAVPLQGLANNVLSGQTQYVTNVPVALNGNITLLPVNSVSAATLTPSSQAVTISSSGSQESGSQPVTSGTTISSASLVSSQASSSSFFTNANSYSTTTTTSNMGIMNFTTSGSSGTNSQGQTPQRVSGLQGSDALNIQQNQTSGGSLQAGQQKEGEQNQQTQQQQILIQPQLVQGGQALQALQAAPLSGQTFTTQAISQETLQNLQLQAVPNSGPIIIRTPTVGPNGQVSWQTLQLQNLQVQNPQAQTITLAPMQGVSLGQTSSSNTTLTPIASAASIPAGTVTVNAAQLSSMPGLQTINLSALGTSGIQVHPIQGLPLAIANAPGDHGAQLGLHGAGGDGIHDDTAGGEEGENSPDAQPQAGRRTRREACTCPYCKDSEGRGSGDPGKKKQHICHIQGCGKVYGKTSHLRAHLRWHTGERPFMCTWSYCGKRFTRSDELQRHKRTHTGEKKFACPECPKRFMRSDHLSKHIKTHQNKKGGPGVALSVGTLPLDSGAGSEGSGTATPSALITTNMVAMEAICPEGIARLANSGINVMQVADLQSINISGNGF
How it was run: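 HepG2 cells transiently transfected with multiplexed cis-regulated reporter constructs, chemical exposure 24 h. Reporter mRNA quantified by RT-PCR with capillary electrophoresis; bidirectional fit relative to DMSO.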

[19] = target: CCAAT/enhancer-binding protein beta (Homo sapiens) (UniProt P17676); assay: ATG_C_EBP_CIS: Attagene CIS-FACTORIAL HepG2 Assay for human CCAAT/Enhancer Binding Protein (C/EBP) beta (AID 2282927); settings: HepG2 Attagene cis-factorial transcription factor reporter; actives raise or lower the signal
How it was run: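 Transiently transfected HepG2 (MRTU library, endogenous TF-driven promoters); 24 h dosing; total RNA → oligo(dT) RT → PCR → 6-FAM primer extension → HpaI digest → CE; fit bidirectionally vs DMSO.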

[20] = target: Transcriptional activator Myb (Homo sapiens) (UniProt P10242); assay: ATG_Myb_CIS: Attagene CIS-FACTORIAL HepG2 Assay for human Myeloblastosis (Myb) Proto-Oncogene Transcription Factor (AID 2282986); settings: HepG2 Attagene CIS-FACTORIAL Myb reporter transcription; actives raise or lower the signal
Chain of Transcriptional activator Myb (Homo sapiens) (P10242 whole entry, looked up): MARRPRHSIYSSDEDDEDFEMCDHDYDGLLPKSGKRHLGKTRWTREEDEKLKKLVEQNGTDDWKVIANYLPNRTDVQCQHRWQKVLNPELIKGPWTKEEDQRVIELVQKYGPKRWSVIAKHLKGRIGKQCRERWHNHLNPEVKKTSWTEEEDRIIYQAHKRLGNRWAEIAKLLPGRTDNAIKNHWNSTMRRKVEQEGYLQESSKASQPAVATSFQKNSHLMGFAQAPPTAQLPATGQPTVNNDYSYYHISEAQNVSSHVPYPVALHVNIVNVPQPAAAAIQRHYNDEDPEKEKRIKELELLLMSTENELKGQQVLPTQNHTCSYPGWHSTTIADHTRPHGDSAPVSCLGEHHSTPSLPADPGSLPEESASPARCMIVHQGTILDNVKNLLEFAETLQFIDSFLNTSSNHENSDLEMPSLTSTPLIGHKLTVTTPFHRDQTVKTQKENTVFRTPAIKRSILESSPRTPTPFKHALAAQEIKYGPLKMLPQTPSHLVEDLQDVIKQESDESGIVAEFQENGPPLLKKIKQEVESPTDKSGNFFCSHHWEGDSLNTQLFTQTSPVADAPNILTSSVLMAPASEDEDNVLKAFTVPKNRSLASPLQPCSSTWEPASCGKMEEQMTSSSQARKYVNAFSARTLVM
How it was run: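 Transiently transfected HepG2 cells carrying a multiplexed cis-promoter reporter set report endogenous Myb activity after 24 h compound exposure. Reporter mRNA is read by RT-PCR with capillary electrophoresis of fluorescent products, fitted bidirectionally against DMSO.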

Measured: AC50

COC(OC)C(C)c1ccccc1 (configuration not stated)
active: [5] 27.2 µM
inactive: [1] | [2] | [3] | [4] | [6] | [7] | [8] | [9] | [10] | [11] | [12] | [13] | [14] | [15] | [16]

c1cc(N(CC2CO2)CC2CO2)ccc1Cc1ccc(N(CC2CO2)CC2CO2)cc1 (configuration not stated)
active: [2] 6.64 µM | [4] 18.6 µM | [18] 5.73 µM | [9] 3.66 µM | [10] 6.26 µM | [12] 5.98 µM | [15] 20.8 µM | [16] 26.8 µM
inactive: [17] | [1] | [3] | [5] | [6] | [8] | [13] | [14]

CCOC(=O)c1ccccc1
inactive: [1] | [2] | [3] | [4] | [6] | [8] | [9] | [10] | [20] | [12] | [13] | [14] | [15] | [16]
active: [19] 68.7 µM | [5] 100 µM

O=C(CC(C(=O)OC1CCCCC1)S(=O)(=O)O)OC1CCCCC1 (configuration not stated)
inactive: [17] | [1] | [2] | [3] | [4] | [6] | [7] | [8] | [11] | [20] | [12] | [13] | [14] | [15] | [16]
active: [5] 9.51 µM

Oc1ccc(Oc2ccccc2)cc1
inactive: [19] | [17] | [1] | [2] | [3] | [4] | [18] | [10] | [11] | [20] | [12] | [14] | [15]
active: [9] 38.4 µM | [16] 45 µM

O=[N+]([O-])c1ccccc1C(F)(F)F
active: [2] 48.9 µM
inactive: [17] | [1] | [3] | [4] | [5] | [6] | [18] | [7] | [8] | [9] | [10] | [20] | [12] | [13] | [14] | [15] | [16]

Source: PubChem BioAssay (EPA / NIEHS)
